Each structure is given as a SMILES string. “And” between values parts separate entries of the source, which are not always exact repeats. Identical values can stand only once. Out of some 65,000 compounds screened, about 40 (0.06%) were called active. Entries that show only a call come without a potency. Many of the other results were omitted from the sample, so actives are more common in it than they were. Unmarked numbers belong to inactive results. The call rests on the fitted dose curve; in most records, active means well fitted activation curve with a large enough effect; inconclusive means small, poorly fitted or top-dose-only effect; inactive means flat fitted curve, though single readings scatter.

The nature of this test: qHTS Assay for Modulators of Hemoglobin Beta Chain Splicing. As to conditions: HBB splicing reporter cell assay, EGFP reporter with mutant IVS2-654 intron; Potency: activation; series mostly up to 46.1 µM. An excerpt:
NIH Chemical Genomics Center [NCGC]
NIH Molecular Libraries Screening Centers Network [MLSCN]
PI Name: Dr. Ryszard Kole
Modulation of Alternative Splicing as Therapy
Abnormal splicing is associated with a number of diseases, including cancer and genetic diseases such as cystic fibrosis, muscular dystrophy and beta-thalassemia. Alteration of disease associated splicing patterns provides a promising target for treatment. […] Mutations in the second intron of the beta-globin gene at positions are clinically relevant and cause mis-splicing which results in an out of frame gene product.
EGFP-654 and 705 HeLa Cells as screen system.
HeLa cell lines were stably transfected with a construct in which the EGFP (enhanced green fluorescent protein) cDNA was interrupted by the second intron of the beta-globin gene (IVS2-654). The ISV2 intron contains mutations which cause mis-splicing of EGFP and premature termination of EGFP which results in a nonfluorescent protein product. […] Expression of the transgene was driven by the CMV promoter. We concluded that a low molecular weight compound, which restored correct splicing of intron 2 would also generate functional EGFP protein, resulting in a fluorescent signal. Thus, the HeLa cells that express the EGFP-654 construct can be used for high throughput screening of a chemical library.
NCGC Assay Protocol Summary:
High Throughput Screening. Freshly thawed HeLa EGFP-654 cells were seeded in 5 ul of optimem media (Invitrogen) containing 2 % fetal calf serum (Hyclone) and 1x penicillin/streptomycin (Invitrogen) at a concentration of 500 cells per well in 1536-well plates. Cells were incubated overnight at 37C in 5% CO2. The next day, cells were treated with DMSO, 500 nM antisense ISV2 654 PNA control oligo, or library compound and allowed to grow at 37C in 5% CO2 for 2 days. The PNA oligo blocked the mutation site in the intron and allowed proper (wild type) splicing to occur, resulting in full length EGFP expression and also allowed for optimization of the assay parameters. Plates were read in the Acumen Explorer (TTP Labtech) using 488 nm laser excitation and 500-520 nm emission PMT filter in a 1 x […] capture mode. Fluorescnet Fluorescent objects ranging in size from […] were measured and the total peak GFP intensity for each well was used for data analysis.
Keywords: Thalassemia, beta-thalassemia, beta-globin, EGFP, ISV2 654, ISV2 705, SSO, PNA, antisense, splicing, MLSMR, MLSCN, NIH Roadmap, qHTS, NCGC
In general terms: In qHTS, concentration-response curves come from the screen itself.
As to `CO[C@H]1COC(=O)[C@@H](C)NC(=O)C/C=C\[C@@H](C)[C@H](OC)COC(=O)C/C=C\[C@@H]1C`, the activation is 0.0576% [at 9.22 µM, normalised to 500 nM splice-correcting PNA].

As to `OCCN1CCN(CC/C=C2\c3ccccc3Sc3ccc(C(F)(F)F)cc32)CC1`, the activation result was “inactive”. The same measure for `Cc1cccc(C(=O)O)c1[N+](=O)[O-]`: “inactive”; for `NC1(C(=O)OCc2ccccc2)CCCC1`: 1.82% [at 9.22 µM, normalised to 500 nM splice-correcting PNA]. For the compound `O=C1C[C@@H](O)[C@@H](O)[C@H]2[C@@H]3C(=O)N(Cc4ccc5c(c4)OCO5)C(=O)[C@@H]3CC[C@H]12`, the activation is 3.01% [at 9.22 µM, normalised to 500 nM splice-correcting PNA] and 2.86% [at 9.22 µM, normalised to 500 nM splice-correcting PNA]. As for `CN/C(=C\[N+](=O)[O-])NCCSCc1csc(CN(C)C)n1`, the entry is “inactive”; as for `S=c1[nH]nc(SCc2ccccc2Cl)c2[nH]cnc12`, 3.49% [at 9.22 µM, normalised to 500 nM splice-correcting PNA]. As to `CCC[C@@H]1C[C@@]1(CCC)C(NS(=O)(=O)c1cccc2cccnc12)c1ccc(Cl)cc1` (stereo partly drawn), the activation result was “inactive”. In the case of `O=S(=O)(c1ccccc1)N1CCC2(CC1)CN(Cc1nccs1)C2`, the activation entry is “inactive”. As for `CCCn1c(-c2ccc(F)cc2)nc2c(NCC3CCCN3CC)nc(C)nc21` (stereo not drawn), the entry is “inactive”; as for `Cc1c2c(nc3ccccc13)-c1cccc(=O)n1C2`, “inactive”; as for `CCCNC(=O)OC[C@@H]1O[C@H](c2ccccc2)C=C[C@@H]1Oc1ccc(OC)cc1`, -1.16% [at 9.22 µM, normalised to 500 nM splice-correcting PNA]. As for `COc1ccc(/C=C/NC(=O)Cc2ccc(OC)c(OC)c2)cc1`, the activation is 1.47% [at 9.22 µM, normalised to 500 nM splice-correcting PNA] and 0.37% [at 9.22 µM, normalised to 500 nM splice-correcting PNA]. The same measure for `CCn1ccnc1C[C@@H]1COc2ccccc2O1`: “inactive”; for `COc1ccc(-c2nc3cnc(OC)nc3n(Cc3ccc(F)cc3)c2=O)cc1`: “inactive”.

Turning to `CCCCC(CC)CN` (stereo not drawn), the activation entry is “inactive”. The same measure for `O=C(O)c1nccnc1C(=O)Nc1ccc(Br)cn1`: “inactive”. In the case of `O=C(Cl)c1ccc([N+](=O)[O-])cc1`, the activation result is “inactive”.

Regarding `O=C(O)CCCCC(=O)O`, the activation result is “inactive”. As for `N#Cc1ccccc1-c1ccc2ncnc(NCc3cccnc3)c2c1`, the entry is “inactive”. The same measure for `O=C(c1csnn1)N1CCC[C@@]2(CCN(Cc3nccs3)C2)C1`: “inactive”. As for `CCCn1c(C)nc2c(NCCCCN(CC)CC)nc(C)nc21`, the entry is “inactive”; as for `O=NO`, “inactive”. As for `CC(C)(O/N=C(\C(=O)N[C@@H]1C(=O)N2C(C(=O)[O-])=C(C[n+]3ccccc3)CS[C@@H]12)c1csc(N)n1)C(=O)O`, the activation entry is “inactive”. As for `CO[C@H]1COC(=O)CCC[C@@H](C)[C@H](OC)COC(=O)[C@@H](C)NC(=O)C/C=C\[C@@H]1C`, the figure is 1.62% [at 9.22 µM, normalised to 500 nM splice-correcting PNA]; as for `Cc1c(NC(=O)c2cccnc2)c(=O)n(-c2ccccc2)n1C`, “inactive”; as for `Cc1cc(C)cc(N)c1`, “inactive”.

For `O=C(Cl)c1ccccc1[N+](=O)[O-]`, the activation result is “inactive”. As for `CC/C=C/C/C=C/C/C=C/CCCCCCCC(=O)OCC`, the entry is “inactive”; as for `COc1ccc(CNc2ncncc2-c2ccccc2OC)c(OC)c1`, “inactive”; as for `COC(=O)[C@@H]1CC[C@H](C)[C@@H](c2ccc(C)cc2)N1C(=O)c1ccc(/C=N\O[C@@H](C)c2cn([C@H](CO)Cc3ccccc3)nn2)cc1`, 0.582% [at 9.22 µM, normalised to 500 nM splice-correcting PNA] and -0.794% [at 9.22 µM, normalised to 500 nM splice-correcting PNA]. As for `COc1cccc(Cn2c(=O)c(CCc3ccccc3)nc3cnc(N(C)C)nc32)c1`, the entry is “inactive”. With `CC(C)(C)NCC[C@@H](O)c1cc(C(F)(F)F)nc2c(C(F)(F)F)cccc12`, the activation is 0.766% [at 9.22 µM, normalised to 500 nM splice-correcting PNA]. The same measure for `Nc1ccccc1N`: “inactive”; for `COc1ccc(-c2nc3cnc(Oc4ccccc4)nc3n(Cc3cccs3)c2=O)cc1`: “inactive”. As for `COC(=O)[C@@]1(Cc2ccc(OC)cc2)[C@H]2c3cc(C(=O)N4CCCC4)n(Cc4ccc(OC(F)(F)F)cc4)c3C[C@H]2CN1C(=O)c1ccccc1`, the entry is “inactive”. The same measure for `CC1=C(C(=O)OCc2ccccc2)C(c2ccc(C(F)(F)F)cc2)NC(=O)N1CCCCCC(=O)O` (stereo not drawn): “inactive”. Turning to `C=CC(=O)OCCOCCOCCOCCOC(=O)C=C`, the activation result was “inactive”. Turning to `CCCC(C(=O)OCCN(CC)CC)(c1ccccc1)c1ccccc1`, the activation result was “inactive”.

For the compound `COc1ccc(C(=O)N/N=C2/C(=O)c3c(C)cc(C)cc3CC2(C)C)cc1`, the activation was 3.55% [at 9.22 µM, normalised to 500 nM splice-correcting PNA]. The same measure for `COc1cccc(-c2cc(NCCc3c[nH]c4ccc(OC)cc34)ncn2)c1`: “inactive”. As for `Cc1cccc(Br)c1`, the entry is “inactive”; as for `CCNC(=S)NCC`, “inactive”. For `c1ccc2c(c1)-c1ccccc1C2N1CC2CCC(CC2)C1`, the activation was 3.26% [at 9.22 µM, normalised to 500 nM splice-correcting PNA]. The same measure for `CC[C@H](c1ccccc1)c1cc(C(C)(C)C)cc(C(C)(C)C)c1O`: -0.113% [at 9.22 µM, normalised to 500 nM splice-correcting PNA]. As for `CCOC(=O)[C@]1(C(/C=C/c2ccco2)NC(=O)OC)CCCC1=O` (stereo partly drawn), the figure is 0.739% [at 9.22 µM, normalised to 500 nM splice-correcting PNA]; as for `COc1cccc(Cn2c(=O)cnc3cncnc32)c1`, “inactive”; as for `COc1ncc2nc(-c3ccc(Cl)cc3)c(=O)n(-c3ccccc3)c2n1`, “inactive”. As for `Cc1cnc(CNc2nc(-c3cccnc3)nc3ccccc23)cn1`, the activation entry is “inactive”. The same measure for `CCCCC/C=C/C=C/C=O`: “inactive”; for `Nc1nc2c(ncn2[C@H]2CC[C@@H](CO)O2)c(=O)n1C(=O)c1ccccc1`: 4.28% [at 9.22 µM, normalised to 500 nM splice-correcting PNA]; for `O=C(c1cccc(F)c1)N1CCC2(CCCN(Cc3ccncc3)C2)CC1`: “inactive”. The same measure for `O=C(c1cnccn1)N1CCC2(CCN(Cc3cc(C(F)(F)F)cc(C(F)(F)F)c3)CC2)CC1`: “inactive”; for `Cc1nc2cnc(N3CCNCC3)nc2n(Cc2ccc(F)cc2)c1=O`: “inactive”; for `O=C(c1ccncc1)N1CCC2(CCCN(C(c3ccccc3)c3ccccc3)C2)CC1`: “inactive”. The same measure for `CS(=O)(=O)N1CCC2(CC1)CN(c1ccncc1)C2`: “inactive”. Regarding `CNC(=O)C1(C)C=CC2(CCCCC2)N1C(C)=O` (stereo not drawn), the activation result was “inactive”. The same measure for `CN1[C@H]2CC(OC(=O)[C@@H](CO)c3ccccc3)C[C@H]1[C@H]1O[C@H]12` (stereo partly drawn): 0.627% [at 20.6 µM, normalised to 500 nM splice-correcting PNA].

The record behind these values is PubChem BioAssay AID925 (National Center for Advancing Translational Sciences (NCATS), 2007).
